Several values for one entry are separate records, joined by “and”; a condition that tells them apart may be missing. Equal values may be shown once. The whole screen tested about 5,500 compounds, of which about 2,000 (36%) were called active. Roughly 18% stayed inconclusive and do not appear here. Rule as the data show it: active = normalized growth mostly below about 0.91 (no sharp cut-off); inconclusive = no clear call, values can overlap the other calls; inactive = mostly above about 0.92. Some of the results follow.
Test: chemical genetic growth profiling, strain panel (AID 1159580);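 also: tested at 20 µM; growth read once vehicle control cultures reached saturation at 30 °C; 1 = growth at the plate median or of vehicle wells; lower values mean less growth of the strain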
Details: S. cerevisiae deletion strains, growth OD

Measured: normalized growth

COc1cc(OC)c2c(c1)O[C@H](c1ccc(OC)c(OC)c1)[C@@H](O)C2
inactive: locus YAL021C, strain ccr4, active compounds read low 1.01 | locus YAL026C, strain drs2, active compounds read low 0.961 | locus YAL030W, strain snc1, active compounds read low 0.998 | locus YBL061C, strain skt5, active compounds read low 0.989 | locus YBR009C, strain hhf1, active compounds read low 1 | locus YBR021W, strain FUR4, active compounds read low 1.06 | locus YBR023C, strain chs3, active compounds read low 1 | locus YBR171W, strain sec66, active compounds read low 0.971 | locus YBR229C, strain ROT2, active compounds read low 1.01 | locus YBR231C, strain swc5, active compounds read low 0.981 | locus YBR279W, strain paf1, active compounds read low 1 | locus YCL011C, strain gbp2, active compounds read low 0.986 | locus YCL016C, strain dcc1, active compounds read low 1.02 | locus YCL029C, strain bik1, active compounds read low 1.02 | locus YCL061C, strain MRC1, active compounds read low 0.996 | locus YCL069W, strain vba3, active compounds read low 0.968 | locus YCR088W, strain abp1, active compounds read low 0.984 | locus YDL005C, strain med2, active compounds read low 0.985 | locus YDL035C, strain GPR1, active compounds read low 1.04 | locus YDL040C, strain nat1, active compounds read low 0.992 | locus YDL074C, strain BRE1, active compounds read low 1.11 | locus YDL101C, strain DUN1, active compounds read low 1.02 | locus YDL134C, strain PPH21, active compounds read low 1.09 | locus YDL185W, strain tfp1, active compounds read low 1.03 | locus YDL192W, strain arf1, active compounds read low 1 | locus YDR001C, strain nth1, active compounds read low 0.989 | locus YDR069C, strain doa4, active compounds read low 0.976 | locus YDR101C, strain arx1, active compounds read low 0.99 | locus YDR137W, strain rgp1, active compounds read low 0.949 | locus YDR159W, strain sac3, active compounds read low 0.95 | locus YDR162C, strain NBP2, active compounds read low 1.03 | locus YDR195W, strain ref2 0.976 | locus YDR297W, strain sur2, active compounds read low 0.988 | locus YDR318W, strain mcm21, active compounds read low 1.01 | locus YDR334W, strain swr1, active compounds read low 0.977 | locus YDR335W, strain msn5, active compounds read low 0.983 | locus YDR388W, active compounds read low 1.03 | locus YDR392W, strain spt3, active compounds read low 0.909 | locus YDR502C, strain sam2, active compounds read low 1.02 | locus YEL003W, strain gim4, active compounds read low 0.984 | locus YEL037C, strain rad23, active compounds read low 0.985 | locus YEL061C, strain CIN8 (second series), active compounds read low 0.976 | locus YER015W, strain faa2, active compounds read low 1.01 | locus YER016W, strain bim1, active compounds read low 0.992 | locus YER110C, active compounds read low 0.998 | locus YER111C, strain swi4, active compounds read low 0.994 | locus YER155C, strain BEM2 (second series), active compounds read low 0.947 | locus YER155C, strain BEM2, active compounds read low 1.01 | locus YER167W, strain BCK2, active compounds read low 1.01 | locus YFR010W, strain ubp6, active compounds read low 0.956 | locus YGL078C, strain dbp3, active compounds read low 1.02 | locus YGL086W, strain mad1, active compounds read low 1 | locus YGL167C, strain pmr1, active compounds read low 1 | locus YGL173C, strain kem1, active compounds read low 0.983 | locus YGL227W, strain vid30, active compounds read low 0.982 | locus YGL240W, strain doc1, active compounds read low 1 | locus YGL248W, strain PDE1, active compounds read low 1.05 | locus YGL253W, strain hxk2, active compounds read low 0.939 | locus YGR135W, strain pre9, active compounds read low 1.05 | locus YGR252W, strain gcn5, active compounds read low 1.08 | locus YHR013C, strain ard1, active compounds read low 1.01 | locus YHR027C, strain rpn1, active compounds read low 0.983 | locus YHR030C, strain SLT2, active compounds read low 0.996 | locus YHR079C, strain IRE1 (second series), active compounds read low 1.02 | locus YHR079C, strain IRE1, active compounds read low 0.992 | locus YHR094C, strain hxt1, active compounds read low 1.04 | locus YHR129C, strain ARP1, active compounds read low 1.02 | locus YHR142W, strain chs7, active compounds read low 0.993 | locus YHR200W, strain rpn10, active compounds read low 1.02 | locus YIL066C, strain RNR3, active compounds read low 1.03 | locus YIL073C, strain SPO22, active compounds read low 1.09 | locus YIL125W, strain kgd1, active compounds read low 0.99 | locus YIR030C, strain dcg1, active compounds read low 1.01 | locus YJL092W, strain hpr5, active compounds read low 0.985 | locus YJL095W, strain BCK1 (second series), active compounds read low 0.971 | locus YJL095W, strain BCK1, active compounds read low 1.1 and 0.993 | locus YJL115W, strain asf1, active compounds read low 0.994 | locus YJL129C, strain trk1, active compounds read low 0.965 | locus YJL134W, strain LCB3, active compounds read low 1.01 | locus YJL154C, strain vps35, active compounds read low 0.983 | locus YJL164C, strain tpk1, active compounds read low 1.02 | locus YJL166W, strain qcr8, active compounds read low 0.984 | locus YJL168C, strain set2, active compounds read low 1.01 | locus YJL187C, strain SWE1 (second series), active compounds read low 1.03 | locus YJL187C, strain SWE1, active compounds read low 0.988 | locus YJR043C, strain POL32, active compounds read low 1.04 | locus YJR066W, strain TOR1, active compounds read low 0.941 | locus YKL009W, strain mrt4, active compounds read low 1.05 | locus YKL068W, active compounds read low 1.01 | locus YKL085W, strain MDH1 (second series), active compounds read low 1.02 | locus YKL085W, strain MDH1, active compounds read low 1.02 | locus YKL160W, strain elf1, active compounds read low 1.02 | locus YKL190W, strain CNB1, active compounds read low 1.01 | locus YKR001C, strain vps1, active compounds read low 1.04 | locus YKR026C, strain gcn3, active compounds read low 0.975 | locus YKR091W, strain srl3, active compounds read low 0.996 | locus YLL001W, strain dnm1, active compounds read low 0.972 | locus YLL026W, active compounds read low 0.996 | locus YLL041C, strain sdh2, active compounds read low 0.993 | locus YLR027C, strain aat2, active compounds read low 0.994 | locus YLR039C, strain RIC1, active compounds read low 1.15 | locus YLR058C, strain SHM2, active compounds read low 1.02 | locus YLR102C, strain apc9, active compounds read low 1.01 | locus YLR113W, strain HOG1, active compounds read low 0.971 | locus YLR221C, strain rsa3, active compounds read low 0.953 | locus YLR258W, strain gsy2, active compounds read low 0.99 | locus YLR262C, strain YPT6 (second series), active compounds read low 0.956 | locus YLR268W, strain sec22, active compounds read low 1.02 | locus YLR320W, strain mms22, active compounds read low 0.979 | locus YLR330W, strain CHS5, active compounds read low 1.03 | locus YLR342W, strain FKS1, active compounds read low 0.997 | locus YLR357W, strain rsc2, active compounds read low 0.989 | locus YLR370C, strain arc18, active compounds read low 0.97 | locus YLR371W, strain rom2, active compounds read low 1.05 | locus YLR384C, strain iki3, active compounds read low 1.01 | locus YLR418C, strain cdc73, active compounds read low 1.09 | locus YML016C, strain PPZ1, active compounds read low 1.01 | locus YML032C, strain rad52, active compounds read low 1.01 | locus YML120C, strain ndi1, active compounds read low 1.01 | locus YML124C, strain tub3, active compounds read low 1 | locus YMR058W, strain fet3, active compounds read low 0.981 | locus YMR078C, strain ctf18, active compounds read low 1.03 | locus YMR125W, strain sto1, active compounds read low 0.982 | locus YMR129W, active compounds read low 0.999 | locus YMR205C, strain PFK2, active compounds read low 1.03 | locus YMR223W, strain ubp8, active compounds read low 1.01 | locus YMR231W, strain pep5, active compounds read low 0.973 | locus YMR263W, strain SAP30, active compounds read low 1.01 | locus YMR307W, strain GAS1, active compounds read low 1.22 | locus YNL067W, strain RPL9B, active compounds read low 1.02 | locus YNL071W, strain lat1, active compounds read low 0.989 | locus YNL153C, strain GIM3, active compounds read low 1.03 | locus YNL183C, strain NPR1, active compounds read low 0.931 | locus YNL209W, strain ssb2, active compounds read low 1.01 | locus YNL233W, strain BNI4, active compounds read low 1.07 | locus YNL248C, strain rpa49, active compounds read low 0.968 | locus YNL250W, strain rad50, active compounds read low 1.03 | locus YNL271C, strain bni1, active compounds read low 1.01 | locus YNL298W, strain CLA4, active compounds read low 1.03 | locus YNL307C, strain MCK1, active compounds read low 1.03 | locus YNL322C, strain KRE1 (second series), active compounds read low 1.01 | locus YNR049C, strain mso1, active compounds read low 0.988 | locus YNR052C, strain pop2, active compounds read low 1.04 | locus YOL006C, strain TOP1, active compounds read low 1.3 | locus YOL012C, strain htz1 1.07 | locus YOL147C, strain pex11, active compounds read low 1.01 | locus YOR001W, strain rrp6, active compounds read low 0.925 | locus YOR061W, strain CKA2, active compounds read low 1.02 | locus YOR069W, strain VPS5, active compounds read low 1.01 | locus YOR070C, strain gyp1, active compounds read low 1.01 | locus YOR080W, strain dia2, active compounds read low 0.971 | locus YOR083W, strain WHI5, active compounds read low 1.03 | locus YOR106W, strain vam3, active compounds read low 1.03 | locus YOR136W, strain idh2, active compounds read low 1.01 | locus YOR144C, strain elg1, active compounds read low 1 | locus YOR184W, strain ser1, active compounds read low 1 | locus YOR231W, strain MKK1, active compounds read low 1 | locus YOR265W, strain rbl2, active compounds read low 0.988 | locus YOR270C, strain vph1, active compounds read low 0.969 | locus YOR290C, strain snf2, active compounds read low 0.994 | locus YOR316C, strain cot1, active compounds read low 1.03 | locus YPL051W, strain arl3, active compounds read low 0.985 | locus YPL078C, strain atp4, active compounds read low 1.03 | locus YPL106C, strain sse1, active compounds read low 1.05 | locus YPL240C, strain hsp82, active compounds read low 0.992 | locus YPL256C, strain CLN2, active compounds read low 0.958 | locus YPR119W, strain clb2, active compounds read low 0.999 | locus YPR141C, strain kar3, active compounds read low 1.01 | locus YPR163C, strain tif3, active compounds read low 1.01 | locus YPR167C, strain met16, active compounds read low 1.03 | strain wtn01, active compounds read low 0.997

Source: PubChem BioAssay AID1159580 (chemical genetic matrix, 2015)
